Data from PubChem BioAssay (NCI).
This is part of a sample that, as a whole, favours compounds with a hit. Of some 83,000 tested, about 20% had one in any assay.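 Assay: single dose, 48 h. Readout: percent growth (0 = no net growth; negative = cell death). Active: <10.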 Unmarked numbers belong to inactive results. Activity calls are given as the source filed them.

How the values were obtained:
Assay in all cases: NCI-60 one-dose screen, 48 h (100 = growth as untreated, 0 = no growth, -100 = all killed)
Conditions in all cases: 10 µM unless noted
[1] = system: HCT-15 colon
[2] = system: HT29 colon
[3] = system: SNB-75 CNS
[4] = system: SNB-19 CNS
[5] = system: U251 CNS
[6] = system: PC-3 prostate
[7] = system: SK-MEL-5 melanoma
[8] = system: UACC-62 melanoma
[9] = system: LOX IMVI melanoma
[10] = system: SK-MEL-28 melanoma
[11] = system: SK-MEL-2 melanoma
[12] = system: EKVX NSCLC
[13] = system: SN12C renal
[14] = system: UO-31 renal
[15] = system: TK-10 renal
[16] = system: ACHN renal
[17] = system: CAKI-1 renal
[18] = system: CCRF-CEM leukemia
[19] = system: MOLT-4 leukemia

| SMILES | growth [1] | growth [2] | growth [3] | growth [4] | growth [5] | growth [6] | growth [7] | growth [8] | growth [9] | growth [10] | growth [11] | growth [12] | growth [13] | growth [14] | growth [15] | growth [16] | growth [17] | growth [18] | growth [19] |
| --- | --- | --- | --- | --- | --- | --- | --- | --- | --- | --- | --- | --- | --- | --- | --- | --- | --- | --- | --- |
| COc1cc2c(=O)n(CCN(C)C)c3c4cc5c(cc4ccc3c2cc1OC)OCO5 | -13.3% (active) | 0.585% (active) | 17.8% | 6.11% (active) | -4.24% (active) | 7.26% (active) | -68.7% (active) | -85.6% (active) | -58.3% (active) | -33.9% (active) | -65.1% (active) | -1.09% (active) | -4.74% (active) | -77.6% (active) | -76.2% (active) | -92.6% (active) | -89.5% (active) | 2.56% (active) | 3.91% (active) |
| Cc1ccc(S(=O)(=O)NNC(=O)/C(=C\c2ccc(Cl)cc2)c2nc3ccccc3s2)cc1 | 79.5% | 106% | 68.4% | 88.3% | 97.5% | 90.5% | 94.9% | 80.7% | 90.5% | 101% | 99.4% | 91.1% | 92.5% | 75.1% | 132% | 97.7% | 83.8% | 83.6% | 80.1% |
| O=C(N/N=C/c1cc2ccccc2n2nnnc12)Nc1ccccc1 | 98.3% | 97.2% | 103% | 97.1% | 104% | 101% | 101% | 100% | 108% | 113% | 105% | 98% | 100% | 94.1% | 101% | 108% | 94.5% | 103% | 101% |
| COc1ccccc1NC(=O)C1CC(c2ccc(F)cc2)=NO1 (centres undefined) | 99.2% | 103% | 87.9% | 96.8% | 96.3% | 104% | 95.3% | 96% | 95.5% | 107% | 103% | 89.8% | 96.3% | 82.9% | 105% | 107% | 95.3% | 104% | 103% |
| CCCOc1ccc(/C=N/Nc2cc(C)nc3ccc(Cl)cc23)cc1 | -44.4% (active) | -6.94% (active) | 104% | 58.6% | -58.3% (active) | 48.6% | 79.9% | 88.6% | -95.7% (active) | 64.8% | 91.4% | 72.8% | -10.8% (active) | 7.59% (active) | 102% | 23.3% | 74.2% | 2.96% (active) | -42.5% (active) |
| NC(=NCc1ccccc1)C(N=Nc1ccccc1)C(=O)NCc1ccccc1 (centres undefined) | 49.1% | 18.3% | 96.9% | 63.4% | 26.7% | 62.7% | 103% | 76.6% | 42.7% | 106% | 107% | 82.5% | 58.6% | 68.3% | 69.6% | 92.1% | 54% | 76% | 61% |
| ClC1=C(Br)C(Br)(Br)C(=C(Br)Br)C1(Br)Br | 79.2% | 82.5% | 96.6% | 93.9% | 94.5% | 82.8% | 92.6% | 81.2% | 77.9% | 102% | 110% | 111% | 95.5% | 71.7% | 80.4% | 78.6% | 61.3% | 25.1% | 74.5% |
| O=C(Nc1ccccc1)Nc1ccc2cc3ccc(NC(=O)Nc4ccccc4)cc3nc2c1 | 93.9% | 4.81% (active) | -0.331% (active) | -27.5% (active) | -39.3% (active) | 51.5% | 83% | 18.7% | -52.8% (active) | -13.4% (active) | 55.5% | 86.6% | -26.5% (active) | 89.9% | 114% | 92% | 80.3% | 0.957% (active) | -27.6% (active) |
| COc1cc2c(=O)n(CCCN(C)C)c3c4cc5c(cc4ccc3c2cc1OC)OCO5 | 52.1% | 30.5% | 90.2% | 52.6% | 55.8% | 50.8% | 71% | 59.4% | 36.3% | 87.2% | 89% | 85% | 50.4% | 41.9% | 84.5% | 36.8% | 62% | 13.8% | -9.29% (active) |
| COc1cc(C2C3CC4CCCC[C@H]4N3[C@@]3(C(=O)Nc4cc(Cl)ccc43)C2C(=O)c2nc3ccccc3[nH]2)cc(OC)c1OC (some centres undefined) | 43.3% | 35.6% | 78.8% | 72.5% | 56.7% | 43.7% | 64.6% | 57.5% | 58.8% | 82.4% | 80.5% | 48.6% | 63.2% | 34.8% | 68.8% | 56.9% | 30.6% | 42.2% | 14% |
| O=[N+]([O-])CC(c1ccccc1F)c1c[nH]c2ccccc12 (centres undefined) | 39.3% | 23.6% | 54.9% | 80.5% | 65.6% | 87.5% | 81.5% | 53.4% | 61% | 78.2% | 57% | 79.4% | 88.6% | 71.9% | 96.8% | 94.7% | 59.2% | 69.7% | 59% |
| Cc1nc2ccc(Cl)cn2c1-c1nnc(SCc2ccc([N+](=O)[O-])cc2)o1 | 60.3% | 83.9% | 39.8% | 39.8% | 57.7% | 74% | 43.8% | 46.3% | 69.3% | 40.2% | 84.9% | 65.3% | 48.4% | 39.5% | 91.3% | 31.3% | 65.7% | 116% | 93.7% |
| O=C(c1nc2ccccc2[nH]1)C1C(c2ccc(Br)cc2)C2CC3CCCC[C@H]3N2[C@@]12C(=O)Nc1cc(Cl)ccc12 (some centres undefined) | 23.7% | 27.9% | 49.1% | 49.8% | 43.9% | 28.4% | 51% | 58% | 30% | 62.4% | 73.3% | 37% | 39.7% | 20.6% | 40.7% | 29.9% | 17.7% | 32% | 6.93% (active) |
| NC(=NCCCOc1ccc(F)cc1)Nc1ccc(Cl)cc1 | 69.4% | 13.8% | 80.9% | 55.2% | 76.7% | 50.2% | 4.33% (active) | 56.8% | 83.9% | 88.3% | 84.6% | 52.8% | 65.1% | 49.1% | 64% | 18.3% | 39% | 49.7% | 23.5% |
| C=C1C(=O)O[C@H]2[C@H]1CC/C(CNC(=O)/C=C/c1cccc(OC)c1)=C\CC[C@@]1(C)O[C@@H]21 | -44.7% (active) | -36.7% (active) | 90.1% | 55.5% | 47.3% | 36% | 67.8% | -26.6% (active) | 0.442% (active) | -48.7% (active) | 55.6% | -20.2% (active) | 6.02% (active) | -94.6% (active) | -37.7% (active) | -79.7% (active) | -71.9% (active) | 1.02% (active) | -3.23% (active) |
| CCN(CC)c1ccc(/C=N/NC(=O)CSc2nc3ccccc3c(=O)n2Cc2ccc(S(N)(=O)=O)cc2)c(O)c1 | 47.5% | 32.1% | 38.8% | 41.8% | 24.4% | 48.8% | 5.72% (active) | 6.51% (active) | 1.32% (active) | 33.1% | 10.5% | 35.1% | 32.5% | 45.9% | 15.1% | 33.6% | 31% | 10.8% | 11.1% |
